Rows were chosen to be rich in hits. Some 2.3% of all compounds tested hit in one or more screens of this group.
TWEAK Fn14 block – TWEAK-Fn14 signaling inhibition | AID 1159606 | TWEAK-stimulated Fn14 reporter cells, luciferase luminescence, 8 h | inhibition, % at 10 µM | hit rate 2% among 360,000; in the data active means inhibition above about 50%
LGR2 inh – Drosophila LGR2 receptor signaling inhibition; hit rate 0.35% among 380,000; HEK293 LGR2, CRE-luciferase, bursicon-stimulated, 4 h; inhibition, % at 9.99 µM; AID 720647;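 active means drop in luminescence signal, shown as inhibition above about 50% in the replicate tests, limit read from the data, passing the limit was not always enough; inconclusive means probably only some replicates passing the limit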;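 further: agonist challenge used bursicon conditioned medium at about half maximal strength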
CF NFkB inh – inhibitors of cystic fibrosis induced NF-kB. KKLEB NF-kB-GFP reporter, PAF-induced, GFP fluorescence overnight. inhibition, % at 5 µM. hit rate 0.86% among 360,000;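 active means at least 50% inhibition at 5 µM, scaled per plate between neutral and stimulator controls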;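 further: PAF is a Pseudomonas aeruginosa culture filtrate used as stimulus; plate controls were PAF-stimulated DMSO wells for no effect and unstimulated DMSO wells for full effect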
HIF-2a block – HIF-2a inhibition. 786-0 RCC cells HIF-2a reporter, luciferase luminescence, overnight. inhibition, % at 18.8 µM. hit rate 0.72% among 360,000. AID 624352;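 active means inhibition of the luminescence signal of 40% or more relative to plate controls, in a single-dose primary screen at 18.75 µM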
KKLEB tox – counter-screen for CF NF-kB inhibitors: cytotoxicity; KKLEB CF airway cells viability, ATPlite luminescence, overnight; active compounds read low; cells stimulated with P. aeruginosa culture filtrate; activity change (cytotoxicity), % at 5 µM; hit rate 0.36% among 360,000;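 active means corrected activity change at or below -50% at 5 µM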
hiPSC survival – hiPSC single-cell survival enhancement. hit rate 0.044% among 360,000. ATPlite luminescence; 100% = ROCK inhibitor wells, 0% = DMSO. survival enhancement, % at 20 µM; in the data active means survival enhancement above about 18%;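 further: cells exposed to compounds for 16 hours before the ATP read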
Mdm2-MdmX confirm – confirmation of inhibitors of human Mdm2/MdmX interaction, set 2 | shares compounds with HIF-2a block | SaOS-2 split-luciferase Mdm2/MdmX complementation, luminescence | inhibition, % at 8 µM | hit rate 99% among 740;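 active means mean inhibition of the luminescence signal across two replicates at or above 26 percent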
Target sequence (O15151 whole entry, looked up): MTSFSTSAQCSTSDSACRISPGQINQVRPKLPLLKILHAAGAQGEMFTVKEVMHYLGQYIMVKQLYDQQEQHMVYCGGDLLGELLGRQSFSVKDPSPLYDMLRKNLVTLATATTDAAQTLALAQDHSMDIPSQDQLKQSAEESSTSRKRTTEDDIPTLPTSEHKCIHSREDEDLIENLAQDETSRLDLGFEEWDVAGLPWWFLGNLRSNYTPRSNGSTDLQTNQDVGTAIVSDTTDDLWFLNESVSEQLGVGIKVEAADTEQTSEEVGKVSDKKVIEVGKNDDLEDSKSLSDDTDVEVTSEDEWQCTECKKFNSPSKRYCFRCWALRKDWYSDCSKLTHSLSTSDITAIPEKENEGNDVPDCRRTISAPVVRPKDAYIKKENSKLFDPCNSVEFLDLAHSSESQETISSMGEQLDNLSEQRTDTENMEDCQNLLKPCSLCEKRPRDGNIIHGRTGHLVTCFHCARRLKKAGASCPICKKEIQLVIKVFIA
Target sequence (Q00987 whole entry, looked up): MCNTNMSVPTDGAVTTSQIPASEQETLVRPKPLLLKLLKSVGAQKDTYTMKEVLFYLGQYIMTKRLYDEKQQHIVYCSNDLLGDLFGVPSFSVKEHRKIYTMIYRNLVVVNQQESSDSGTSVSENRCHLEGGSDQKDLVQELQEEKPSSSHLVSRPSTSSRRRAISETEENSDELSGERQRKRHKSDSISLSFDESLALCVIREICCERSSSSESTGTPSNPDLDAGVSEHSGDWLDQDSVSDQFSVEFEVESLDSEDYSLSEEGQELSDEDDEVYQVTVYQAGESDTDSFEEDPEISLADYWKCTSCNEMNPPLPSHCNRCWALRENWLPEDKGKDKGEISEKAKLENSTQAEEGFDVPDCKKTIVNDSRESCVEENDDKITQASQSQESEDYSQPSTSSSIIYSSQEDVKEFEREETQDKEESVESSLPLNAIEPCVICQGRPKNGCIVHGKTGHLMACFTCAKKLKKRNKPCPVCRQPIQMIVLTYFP
HIF-2a conf – confirmation of HIF-2a inhibitors. shares compounds with HIF-2a block. 786-0 RCC cells, HIF-2a luciferase reporter luminescence, overnight. inhibition, % at 18.8 µM. hit rate 56% among 1,800. AID 651580;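 active means mean inhibition across four replicates of at least 40 percent at the single tested concentration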
HIF-1a cs – counter-screen for HIF-2a inhibitors: HIF-1a inhibition in MiaPaCa-2 cells. shares compounds with HIF-2a block. MiaPaCa-2 HIF-1a luciferase reporter, desferoxamine, overnight. inhibition, % at 18.8 µM. hit rate 72% among 1,800;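 active means mean inhibition of the reporter signal across four replicates at the single tested dose of 50% or more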
Numbers without * were called inactive; ? = inconclusive; / = no result shown.

SMILES | TWEAK Fn14 block | LGR2 inh | CF NFkB inh | HIF-2a block | KKLEB tox | hiPSC survival | HIF-2a conf | HIF-1a cs | others
CCCCCc1ccc(OCCCC[n+]2ccccc2)c(CCCCC)c1 | 50.1* | / | 48.8 | 86.3* | -28.0 | -2.0 | 30.0 | 102.8*
O=C(Nc1ccc2ccccc2c1)c1ccc(Cl)cc1 | 39.9 | -17.3 | -9.4 | -134.9 | -13.3 | -0.7 | / | /
Cc1ccc(/C=N/Nc2ccc(C(=O)O)cc2)s1 | 11.4 | 89.8* | -10.0 | 65.4* | -4.1 | -0.1 | 81.8* | 76.3*
COc1ccccc1NC(=O)C1CCCN1S(=O)(=O)c1cccc2nsnc12 (stereo not drawn) | -1.2 | / | 18.7 | 9.6 | -3.2 | -0.3 | / | /
CC(=O)NC(c1ccc(Cl)cc1Cl)c1ccc2cccnc2c1O (stereo not drawn) | 9.1 | 43.5 | -11.9 | 25.1 | 6.7 | -0.6 | / | / | Mdm2-MdmX confirm=86.0*
COc1cc(/C=C2\COC/C(=C\c3ccc(O)c(OC)c3)C2=O)ccc1O | -12.0 | / | 91.0* | 93.1* | -43.8 | -0.8 | / | / | Mdm2-MdmX confirm=102.7*
COc1ccc(S(=O)(=O)Nc2ccc3c(c2)C(=O)N([C@H](C)CO)C[C@@H](C)[C@H](CN(C)C(=O)NC(C)C)O3)cc1 | / | -24.5 | / | / | / | / | / | /
C[C@H]1CN([C@@H](C)CO)C(=O)c2cc(NC(=O)Nc3cccc4ccccc34)ccc2O[C@H]1CN(C)Cc1ccc(C(=O)Nc2ccccc2N)cc1 | / | -3.4 | / | / | / | / | / | /
O=C(NC1CC1)C1CCN(S(=O)(=O)c2ccc(Cl)c([N+](=O)[O-])c2)CC1 | 0.3 | 11.5 | -5.8 | 21.6 | 9.2 | -0.4 | / | / | Mdm2-MdmX confirm=102.2*
O=C(NC(=C(Cl)Cl)S(=O)(=O)c1ccc(Cl)cc1)c1ccccc1 | 96.1* | 27.4 | 24.6 | 62.4* | -5.3 | 0.1 | 4.1 | 103.3*
C[C@H]1CN([C@@H](C)CO)C(=O)c2cccc(NC(=O)C3CC3)c2O[C@@H]1CN(C)C(=O)Nc1ccc(F)cc1 | / | -8.9 | / | / | / | / | / | /
COc1ccc(C(C)=O)cc1CSc1nnc(-c2ccc(Cl)cc2)n1-c1ccccc1 | -14.7 | / | 20.3 | 41.2* | 1.9 | -2.4 | 15.9 | 27.0
COc1ccc(C(=O)Nc2nc3ccccc3s2)c(OC)c1 | 105.1* | 102.9* | 0.5 | 92.2* | -87.8* | -0.9 | / | / | Mdm2-MdmX confirm=96.9*
COc1ccccc1NC(=O)N1CCN(c2ccccn2)CC1 | 1.6 | -2.5 | -5.7 | -8.7 | 5.9 | -0.1 | / | /
COc1ccc2c3c([nH]c2c1)[C@H](CO)N(S(C)(=O)=O)CC31CN(C(=O)Nc2ccccc2)C1 | / | 5.3 | / | / | / | / | / | /
CC(=O)Nc1nc(-c2ccc3c(c2)CCN3C(=O)C2CC2)c(C)s1 | 11.5 | 5.7 | -21.0 | -63.5 | 5.7 | -0.5 | / | / | Mdm2-MdmX confirm=97.5*
Cc1cc(C(N)=O)c2ccccc2n1 | -0.2 | / | 8.5 | 12.2 | 10.5 | -1.4 | / | /
Cc1ccccc1C(=O)N/N=C/c1ccc([N+](=O)[O-])s1 | 13.1 | 23.6 | -3.6 | 76.3* | 1.4 | -0.4 | 89.7* | 94.6*
Cc1ccccc1-c1cnc2c(c1)C(=O)N([C@@H](C)CO)C[C@H](C)[C@@H](CN(C)C(=O)c1ccncc1)O2 | / | 8.3 | / | / | / | / | / | /
CCn1c(NC(C)=O)nc2ccccc21 | -5.7 | / | 3.1 | 12.6 | -22.1 | -1.1 | / | /
CCOC(=O)N1CCN(C(=O)COC(=O)c2cc(Cl)cc(Cl)c2)CC1 | -17.3 | 20.0 | 3.2 | 6.2 | 4.6 | 1.0 | / | /
C#CC(=O)N(c1cc(OC)ccc1OC)C(C(=O)NC1CCCC1)c1cccs1 (stereo not drawn) | 46.6 | / | 97.2* | 91.7* | -97.2* | -4.3 | 99.1* | 105.1* | Mdm2-MdmX confirm=103.5*
Cc1[nH]n(-c2ccccc2)c(=O)c1/C=N/Nc1nncc(-c2ccccc2)n1 | -2.1 | 13.2 | 40.9 | -88.7 | -38.8 | -1.7 | / | / | Mdm2-MdmX confirm=84.0*
O=C1CC(c2ccccc2)CC(O)=C1C=NCc1ccncc1 (stereo not drawn) | 11.1 | -2.2 | 13.1 | 17.1 | -4.3 | 1.5 | / | /
O=[N+]([O-])c1cc(/C=N/NC(=S)Nc2ccccc2Cl)ccc1Cl | -39.7 | -3.4 | -24.1 | 69.7* | 6.8 | 3.3 | 10.8 | 103.7*
SMILES | TWEAK Fn14 block | LGR2 inh | CF NFkB inh | HIF-2a block | KKLEB tox | hiPSC survival | HIF-2a conf | HIF-1a cs | others
Cc1nn(-c2ccccc2Cl)c(Cl)c1/C=N/Nc1cccc(C(=O)O)c1 | -22.7 | 80.0* | 1.0 | 58.2* | -16.1 | -0.8 | 51.7* | -98.7
CCCC(=O)NC(c1ccc(Cl)cc1Cl)c1ccc2cccnc2c1O (stereo not drawn) | 12.0 | 34.8 | -8.8 | 12.3 | -7.3 | -0.1 | / | / | Mdm2-MdmX confirm=85.2*
Cc1nnc(SCc2nnc(-c3cccs3)o2)n1Cc1ccccc1 | 7.0 | 11.4 | -2.0 | 11.8 | 1.3 | 0.3 | / | /
CC(=O)c1c(NCCc2ccccc2)nc(=S)n(-c2ccccc2)c1C | -21.1 | 71.5* | -15.8 | 92.1* | 13.4 | 0.3 | -11.4 | 20.4
C=C1C(=O)C23CCC4C(C)(C(=O)OC)CCCC4(C)C2CCC1(O)C3 (stereo not drawn) | 98.2* | / | 101.3* | 91.3* | -102.3* | -5.2 | 98.6* | 102.9*
Cc1ccc2sc(N(CCCN(C)C)C(=O)CCS(=O)(=O)c3ccccc3)nc2c1C | 63.0* | 5.5 | 91.8* | 88.2* | -81.0* | -0.4 | 24.2 | 77.5*
O=C(C[C@@H]1CC[C@H]2[C@@H](COC[C@@H](O)CN2Cc2nccs2)O1)NCc1ccc(Cl)cc1 | / | 15.4 | / | / | / | / | / | /
N#CC1=C(N)N2C(=C(C#N)C1c1ccc(Br)cc1)Nc1ccccc12 (stereo not drawn) | / | 48.9 | / | / | / | / | / | / | Mdm2-MdmX confirm=101.2*
CC(C)NC(=O)Nc1ccc2c(c1)C(=O)N([C@H](C)CO)C[C@@H](C)[C@H](CN(C)C(=O)CCC(F)(F)F)OCCCC[C@@H](C)O2 | / | 4.9 | / | / | / | / | / | /
O=C(C[C@@H]1C=C[C@@H](NC(=O)c2cccc(F)c2)[C@@H](CO)O1)NCc1ccccc1 | / | 6.7 | / | / | / | / | / | /
Cc1noc(C)c1NC(=O)Nc1ccc2c(c1)C(=O)N([C@@H](C)CO)C[C@@H](C)[C@@H](CN(C)CC1CCCCC1)OCCCC[C@@H](C)O2 | / | -16.6 | / | / | / | / | / | /
O=C(c1ccc2c(=O)n(CCc3ccccc3)c(=O)[nH]c2c1)N1CCN(c2ccccc2)CC1 | 38.0 | / | -7.5 | -16.1 | 8.4 | -0.4 | / | /
COc1ccc(/C=C2\CN(Cc3ccccc3)C/C(=C\c3ccc(OC)c(O)c3)C2=O)cc1O | 1.6 | 33.0 | 99.7* | 37.5 | -68.7* | -0.7 | / | / | Mdm2-MdmX confirm=101.7*
CCN=C1NN=C(c2cc(C)n(CCc3ccccc3)c2C)CS1 | 14.3 | -5.6 | 3.8 | -14.3 | -15.3 | 0.3 | / | /
CC(=O)NC1(C(Cl)(Cl)Cl)Oc2ccccc2O1 | -12.7 | / | 2.1 | 47.0* | -6.3 | -3.3 | 18.7 | 20.0
O=C1C=CC(O)(c2cc(=O)c3c(O)cc(O)cc3o2)C=C1 | 92.2* | 89.3* | 75.4* | 94.1* | -52.3* | 17.7 | 91.6* | 103.1*

Screening results from PubChem BioAssay.
